We go through 43 compounds from PubChem BioAssay (NCATS).

Inconclusive results are not listed. A call without a number means that no potency is given here. A number with no mark means an inactive call. Active and inactive are the calls of the source. The call rests on the fitted dose curve; in most records, active means well fitted inhibition curve with a large enough effect; inconclusive means small, poorly fitted or top-dose-only effect; inactive means flat fitted curve, though single readings scatter.

The test system of assay [1] is CRL-7250. Put plainly: Cytotoxic Profiling of Annotated Libraries Using Quantitative High-Throughput Screening (AID 1296008). To be noted: Five cell lines viability, CellTiter-Glo ATP luminescence, 48-72 h; max response: hits give low values. Put shortly:
(§1)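 Cells exposed to compounds for 48 or 72 hr at 37 degrees Celsius. Viability read as ATP-coupled luminescence with CellTiter-Glo after 10 min at room temperature.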
For orientation: Cellular ATP, detected with luciferase, serves as a proxy for viable cell number.

Assay [2] deals with HEK293. Described as above. To be noted: Five cell lines viability, CellTiter-Glo ATP luminescence, 48-72 h; max response: hits give low values. Put shortly:
as §1

Assay [3] concerns KB-3-1. The description is as above. To be noted: Five cell lines viability, CellTiter-Glo ATP luminescence, 48-72 h; max response: hits give low values. Put shortly: as §1
Assay [4] has as its system NIH3T3. The description is as above. To be noted: Five cell lines viability, CellTiter-Glo ATP luminescence, 48-72 h; max response: hits give low values. Put shortly: as §1
Assay [5] has as its system MCC-13. Put plainly: qHTS assay to identify novel small-molecules to repurpose for Merkel cell carcinoma treatment (AID 1296009). To be noted: MCC and control cell lines, CellTiter-Glo viability, 72 h; series mostly up to 46 µM. Put shortly:
(§2)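 Cells were incubated with compound for 72 hr at 37 degree celsius before CellTiter-Glo addition. Luminescence was normalized with no-cell wells as full cytotoxicity and DMSO as baseline.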

Assay [6] has as its system PC26. Put plainly: qHTS profiling for inhibitors of Plasmodium falciparum proliferation (AID 504749). Further: potency means the concentration at half of the fitted maximal effect. To be noted: P. falciparum in erythrocytes, SYBR Green DNA, 72 h; series mostly up to 28.7 µM. Put shortly:
(§3)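 Readout was DNA-dye fluorescence from lysed cultures, ex 485/em 535 nm. Parasitized red cells had grown 72 h with compound; data scaled between 0.29 uM artemisinin and DMSO wells and corrected using vehicle-only plates.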
In general terms: qHTS replaces the single test concentration by a dilution series.

In assay [7] the test system is CRL-7250. Put plainly: qHTS assay to identify novel small-molecules to repurpose for Merkel cell carcinoma treatment (AID 1296009). To be noted: MCC and control cell lines, CellTiter-Glo viability, 72 h; at 44.8 µM (top of the series) unless noted. Put shortly: as §2
The subject of assay [8] is HEK293T. Described as above. To be noted: MCC and control cell lines, CellTiter-Glo viability, 72 h; at 44.8 µM (top of the series) unless noted. Put shortly:
as §2

For assay [9], the system named is P93_24. Put plainly: qHTS profiling for inhibitors of Plasmodium falciparum proliferation (AID 504749). Further: potency means the concentration at half of the fitted maximal effect. To be noted: P. falciparum in erythrocytes, SYBR Green DNA, 72 h; series mostly up to 28.7 µM. Put shortly:
as §3

Assay [10] relates to P94_40. The description is as above. To be noted: P. falciparum in erythrocytes, SYBR Green DNA, 72 h; series mostly up to 28.7 µM. Put shortly: as §3
The test system of assay [11] is PAD. The assay is described as above. To be noted: P. falciparum in erythrocytes, SYBR Green DNA, 72 h; series mostly up to 28.7 µM. Put shortly:
as §3

Assay [12] has as its system PC15. Described as above. To be noted: P. falciparum in erythrocytes, SYBR Green DNA, 72 h; series mostly up to 28.7 µM. Put shortly:
as §3

In assay [13] the test system is PC49. Described as above. To be noted: P. falciparum in erythrocytes, SYBR Green DNA, 72 h; series mostly up to 28.7 µM. Put shortly:
as §3

In assay [14] the test system is SC27B. The description is as above. To be noted: P. falciparum in erythrocytes, SYBR Green DNA, 72 h; series mostly up to 28.7 µM. Put shortly: as §3
Assay [15] has as its system TAB109. The description is as above. To be noted: P. falciparum in erythrocytes, SYBR Green DNA, 72 h; series mostly up to 28.7 µM. Put shortly:
as §3

Assay [16] concerns TAB113. The assay is described as above. To be noted: P. falciparum in erythrocytes, SYBR Green DNA, 72 h; series mostly up to 28.7 µM. Put shortly:
as §3

Assay [17] concerns TAB165. The assay is described as above. To be noted: P. falciparum in erythrocytes, SYBR Green DNA, 72 h; series mostly up to 28.7 µM. Put shortly: as §3
In assay [18] the test system is W2. Described as above. To be noted: P. falciparum in erythrocytes, SYBR Green DNA, 72 h; series mostly up to 28.7 µM. Put shortly: as §3
Further: nearly all actives have a fitted effect of over 60% in size.

As to `CC(O)=C(C#N)C(=O)Nc1cc(Br)ccc1Br`, the max response in [1] is 1.28%; in [2], -1.81%; in assay [4], -15.7%. The result in assay [3] was inactive. Also, the Potency result in assay [5] is “inactive”.

Consider `COC(=O)c1cncn1C(C)c1ccccc1` (stereo not given), for which the Potency entry in [6] is “inactive”.

With `C=C[C@@H]1CN2CCC1C[C@H]2[C@H](O)c1ccnc2ccccc12` (stereo not given in full), the compound was classed as inactive in [7].

On to `O=C(O)CNC(=O)c1c(O)c2ccccc2n(Cc2ccccc2)c1=O`, for which the result in assay [8] was inactive.

Turning to `Cc1nnc(C(C)C)n1C1CC2CCC(C1)N2CC[C@H](NC(=O)C1CCC(F)(F)CC1)c1ccccc1` (stereo not given in full), the call in assay [7] was inactive.

In the case of `CC(C)(C)c1cc(C(C)(C)C)c(NC(=O)c2c[nH]c3ccccc3c2=O)cc1O`, the call in assay [7] was inactive.

On to `C[C@H](NC(=O)Cc1cc(F)cc(F)c1)C(=O)N[C@@H]1C(=O)N(C)c2ccccc2-c2ccccc21`, for which the compound was called inactive in [7].

With `COc1ccc(-c2oc3cc(OC)ccc3c2C(=O)c2ccc(C#N)cc2)cc1`, the outcome in assay [7] was inactive.

Consider `Clc1ccccc1CN1CCc2sccc2C1`, for which, in [7], the compound was classed as inactive.

Take `O=S(c1cc(Cl)cc(Cl)c1O)c1cc(Cl)cc(Cl)c1O`: the call in [7] was inactive.

As for `CN1CCN(c2c(F)cc3c(=O)c(C(=O)O)cn4c3c2OCN4C)CC1`, the outcome in assay [7] was “inactive [at 17.4 µM]”.

For the compound `CN1C2CCC1CC(OC(=O)c1cc(Cl)cc(Cl)c1)C2` (stereo not given), the Potency result in [9], in assay [10], in assay [11], in assay [12], in assay [6] and in assay [13] was “inactive” throughout. For the same compound, the Potency result in assay [14], in assay [15], in [16] and in assay [17] was “inactive” throughout. In addition, the Potency in [18] was 10.7 µM (active).

For the compound `Cc1cc2c(cc1C1(c3ccc(C(=O)O)cn3)CC1)C(C)(C)CCC2(C)C`, the call in assay [7] was inactive.

For the compound `CNCc1ccc(-c2[nH]c3cc(F)cc4c3c2CCNC4=O)cc1`, the outcome in assay [7] was inactive.

Consider `COc1c(Cl)cc2c([nH]c3cnccc32)c1NC(=O)c1cccnc1C`, for which the call in assay [7] was inactive.

With `C[C@]12CC[C@H](O)CC1=CC[C@@H]1[C@H]2CC[C@]2(C)C(c3cccnc3)=CC[C@H]12`, in assay [7], the outcome is “inactive [at 17.4 µM]”.

In the case of `Cn1c(NCCN(CCO)CCCc2ccc([N+](=O)[O-])cc2)cc(=O)n(C)c1=O`, the compound was classed as inactive in [7].

With `CC(C)OC(=O)C1=CN(C(=O)c2ccc(F)c(F)c2)CC(C)(C)c2c1[nH]c1ccccc21`, in assay [7], the result was inactive.

Consider `CC(C)(C)COc1ccc(-n2cc(C(=O)O)cn2)cc1C#N`, for which the compound was classed as inactive in [7].

As for `C1=CC2C3C=CC(C3)C2C1` (stereo not given), the outcome in assay [7] was “inactive [at 92 µM]”.

With `CCN(CC)CCNC(=O)c1ccc(NC(C)=O)cc1`, the call in [7] was inactive.

As for `CC(C)CCCC(C)CCCC(C)CCCCC(C)CCCC(C)CCCC(C)C` (stereo not given), the compound was classed as inactive in [7].

As for `C[C@@H]1CN(c2c(F)c(N)c3c(=O)c(C(=O)O)cn(C4CC4)c3c2F)C[C@H](C)N1`, the outcome in assay [7] was “inactive [at 17.4 µM]”.

As to `CCOC(=O)[C@@H](N)CCC(=O)N[C@@H](CSCc1ccccc1)C(=O)N[C@@H](C(=O)OCC)c1ccccc1`, in assay [7], the result was inactive.

`O=C(O)[C@H](Cc1c[nH]c2ccccc12)N1C(=O)c2ccccc2C1=O`: the outcome in assay [7] is “inactive [at 92 µM]”.

`O=C(C1CC1)N1CC[C@@H](Cn2c(-c3ccc(-c4ccc5occc5c4)cc3)nc3cnccc32)C1`: the result in assay [7] was inactive.

For the compound `CC(C)(C)C(O)/C=C/c1ccc2c(c1)OCO2` (stereo not given), in assay [7], the result was inactive.

With `COc1cc2c(cc1OC)C(=O)CC2`, the compound was called inactive in [7].

As for `C=CCN1CC[C@]23CCCCC2[C@H]1Cc1ccc(O)cc13` (stereo not given in full), the Potency result in assay [9], in [10], in assay [11], in assay [6], in [13] and in assay [14] was “inactive” each time. In addition, the Potency entry in [15], in assay [16] and in assay [17] was “inactive” each time.

With `O=[N+]([O-])c1cccc(S(=O)(=O)NCCNS(=O)(=O)c2cccc([N+](=O)[O-])c2)c1`, the result in [7] was inactive.

With `COc1ccc(C(c2ccc(OC)cc2)C(Cl)(Cl)Cl)cc1`, the Potency entry in [5] was “inactive”.

`O=C(Nc1cccc(C2=NCCN2)c1)Nc1cccc(C2=NCCN2)c1`: in assay [7], the outcome is “inactive [at 17.4 µM]”.

Take `O=C(C=Cc1c(C(=O)O)[nH]c2cc(Cl)cc(Cl)c12)Nc1ccccc1`: the compound was classed as inactive in assay [7].

On to `CN1[C@H]2CC(O)C[C@H]1[C@H]1O[C@H]12` (stereo not given in full), for which the Potency entry in assay [5] is “inactive”.

With `CC(C[N+](C)(C)C)OC(N)=O` (stereo not given), the compound was called inactive in [7].

In the case of `Nc1ccc(S(=O)(=O)Nc2ccccc2)cc1`, the result in assay [7] was inactive.

With `CCCn1c(=O)c2[nH]c(C34CC5CC3C[C@@H](C5)C4)nc2n(CCC)c1=O`, the outcome in assay [7] was inactive.

For `CC(C)[C@H](CO)Nc1nc(Nc2ccc(C(=O)O)c(Cl)c2)c2ncn(C(C)C)c2n1`, the outcome in assay [7] is “inactive [at 17.4 µM]”.

With `CC(C)(C)C(=O)Oc1ccc2c(c1)nc(NC(=O)c1cccc([N+](=O)[O-])c1)n2CCCO`, the outcome in assay [7] was inactive.

On to `CS(=O)(=O)Oc1ccc2c(NC(N)=O)c(C(=O)c3ccc(Cl)cc3Cl)oc2c1`, for which, in assay [7], the call was inactive.

Consider `Clc1ccc2ncc(-c3cccc(NC4CNC4)n3)n2c1`, for which the call in assay [7] was inactive.

On to `Cc1c(C)c2c(c(C)c1OC(=O)c1cccnc1)CC[C@@](C)(CCC[C@H](C)CCC[C@H](C)CCCC(C)C)O2`, for which, in [7], the compound was called inactive.

Consider `CC1=NN(c2ccccc2)C(=O)C1`, for which the compound was classed as inactive in assay [7].
